# Test results reported in PubChem BioAssay (EPA / NIEHS).
# Results filed as inconclusive are left out. The source made the active and inactive calls. Rule for the calls, unless noted: active = hit-call score of the fitted dose curve at least 0.9, where 1 is the maximum; inactive = score below 0.9.
# Tests used:
# [1] = CCTE_Shafer_MEA_acute_spike_number: CCTE's Neural Acute Assay for Total Number of Spikes, Shafer Lab (AID 2284008);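 for AC50: curve fitted for decrease in spike count so AC50 reflects inhibitors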
# Outline: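 Total spike count from 40 min recordings before and during compound exposure (0.03-40 uM), given as per-well percent change. Cortical cultures from rat, DIV 13 or 15, 37 C; adaptive detection threshold 8x rms noise.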
# [2] = CCTE_Shafer_MEA_acute_firing_rate_mean: CCTE's Neural Acute Assay for Mean Firing Rate, Shafer Lab (AID 2284009);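 note: analyzed for loss of signal so actives lower firing rate relative to DMSO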
# Outline: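 Percent change in well-mean firing rate was derived from extracellular spikes detected at 8x rms noise (300-5000 Hz band-pass) before and after a 40-min compound exposure. Cultures were primary rat cortical neurons, tested at 0.03-40 uM.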
# [3] = biological target: Nucleoli Translocation, AR (gene 367) (UniProt P10275); experiment: UPITT_HCI_U2OS_AR_TIF2_Nucleoli_Antagonist: University of Pittsburgh U2OS Androgen Receptor-Transcriptional Intermediary Factor 2 (AR-TIF2) Antagonism High Content Imaging Assay for Nucleoli Translocation (AID 2283997; active = hit-call score of the fitted dose curve at least 0.9, where 1 is the maximum)
# Nucleoli Translocation, AR (gene 367), sequence (P10275 whole entry, looked up): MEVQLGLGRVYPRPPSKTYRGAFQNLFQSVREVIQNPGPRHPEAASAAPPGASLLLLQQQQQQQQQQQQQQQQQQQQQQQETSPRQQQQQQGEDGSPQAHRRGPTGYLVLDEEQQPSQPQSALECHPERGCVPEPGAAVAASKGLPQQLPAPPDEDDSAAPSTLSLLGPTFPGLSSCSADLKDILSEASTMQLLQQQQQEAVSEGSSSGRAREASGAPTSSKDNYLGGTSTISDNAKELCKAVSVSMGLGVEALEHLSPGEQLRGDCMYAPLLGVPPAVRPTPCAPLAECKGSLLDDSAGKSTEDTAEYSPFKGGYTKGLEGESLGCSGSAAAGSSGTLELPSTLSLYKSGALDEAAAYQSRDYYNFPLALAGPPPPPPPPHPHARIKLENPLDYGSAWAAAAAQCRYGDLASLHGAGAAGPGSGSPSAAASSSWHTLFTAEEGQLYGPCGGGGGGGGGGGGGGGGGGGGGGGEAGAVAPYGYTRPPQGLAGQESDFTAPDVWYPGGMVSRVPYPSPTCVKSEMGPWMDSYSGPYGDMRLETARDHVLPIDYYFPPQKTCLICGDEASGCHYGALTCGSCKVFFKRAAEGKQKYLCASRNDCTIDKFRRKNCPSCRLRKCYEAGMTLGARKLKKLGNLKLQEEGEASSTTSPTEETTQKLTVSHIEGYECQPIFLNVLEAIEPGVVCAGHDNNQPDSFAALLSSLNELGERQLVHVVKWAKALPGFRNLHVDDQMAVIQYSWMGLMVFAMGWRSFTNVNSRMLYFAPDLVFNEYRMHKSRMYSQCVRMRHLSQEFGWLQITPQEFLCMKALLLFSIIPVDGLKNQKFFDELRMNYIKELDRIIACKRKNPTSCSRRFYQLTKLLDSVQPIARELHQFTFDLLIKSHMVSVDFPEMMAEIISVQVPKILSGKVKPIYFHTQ
# Outline: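 Measured quantity was AR-RFP fluorescence localized to nucleoli in engineered U2OS cells also bearing TIF2-GFP, acquired on automated high-content imagers. Primary testing used 20 uM compound; actives were confirmed in triplicate wells.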
# [4] = biological target: Nucleoli Translocation, AR (gene 367) (UniProt P10275); experiment: UPITT_HCI_U2OS_AR_TIF2_Nucleoli_Agonist: University of Pittsburgh U2OS Androgen Receptor-Transcriptional Intermediary Factor 2 (AR-TIF2) Agonism High Content Imaging Assay for Nucleoli Translocation (AID 2283998; active = hit-call score of the fitted dose curve at least 0.9, where 1 is the maximum)
# Outline: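 Nucleolar translocation of AR-RFP, with TIF2-GFP coexpressed in human osteosarcoma U2OS, imaged by high-content fluorescence. Compounds tested singly at 20 uM final, confirmed in triplicate, then titrated 0.195–50 uM final; gain-of-signal relative to DMSO.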
# [5] = biological target: Ratio of Nucleoli Translocation and Cytoplasm, AR (gene 367) (UniProt P10275); experiment: UPITT_HCI_U2OS_AR_TIF2_Nucleoli_Cytoplasm_Ratio_Agonist: University of Pittsburgh U2OS Androgen Receptor-Transcriptional Intermediary Factor 2 (AR-TIF2) Agonism High Content Imaging Assay for Ratio of Nucleoli Translocation and Cytoplasm (AID 2284000; active = hit-call score of the fitted dose curve at least 0.9, where 1 is the maximum;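 note: hits raise the red nucleolar to cytoplasm ratio above vehicle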)
# Ratio of Nucleoli Translocation and Cytoplasm, AR (gene 367), sequence (P10275 whole entry, looked up): as above
# Outline: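 Read-out first: nucleolar-to-cytoplasm ratio of red (AR-RFP) signal, quantified by high-content imaging in U2OS cells co-expressing TIF2-GFP. Activity is scored as signal increase over DMSO. Single-point screening used 20 uM final (0.2% DMSO).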
# [6] = CCTE_Simmons_MITO_basal_resp_rate: CCTE's HepG2 Seahorse XF Respirometric Screening Assay at Basal Respiratory State, Simmons Lab (AID 2284001); conditions: actives raise or lower the signal
# Outline: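 HepG2 respirometry; 7-pt titration 125 nM–100 uM final; kinetic OCR at 6 min intervals for 72 min; n=3 biological, technical singles; DMSO baseline, gain or loss fit; fenpyroximate (decrease) and 2,4-DNP (increase) controls.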
# [7] = CCTE_Simmons_MITO_max_resp_rate: CCTE's HepG2 Seahorse XF Respirometric Screening Assay at Maximal Respiratory State [uncoupled], Simmons Lab (AID 2284002); conditions: actives raise or lower the signal
# Outline: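 Maximal (FCCP-uncoupled) respiration rate in HepG2, from Seahorse kinetic OCR over 72 min at 6 min cycles. Compounds at 125 nM–100 uM final, 7 points, three biological replicates; both directions fit relative to DMSO.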
# [8] = CCTE_Simmons_MITO_inhib_resp_rate: CCTE's HepG2 Seahorse XF Respirometric Screening Assay at Inhibited Respiratory State [full ETC block], Simmons Lab (AID 2284006); conditions: actives raise or lower the signal
# Outline: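 HepG2 cells on Seahorse XF96; oxygen consumption measured after test compound, then FCCP, then rotenone/antimycin A injections over 72 min. Test chemicals at 7 concentrations, 125 nM–100 uM final. OCR fitted bidirectionally versus DMSO.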
# [9] = CCTE_Harrill_HTTr_Viability_DMEM_24hr: (Pilot) CCTE's 24-hour Cell Viability Assessment for the High-Throughput Transcriptomics (HTTr) Platform, in MCF-7 cells cultured in DMEM + 10% fetal bovine serum, Harrill Lab (AID 2283975)
# Outline: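 MCF-7 cells in DMEM with 10% FBS exposed for 24 hours to an eight-point dilution series. Membrane integrity by propidium iodide exclusion with high content imaging; bidirectional fit against DMSO.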
# [10] = CCTE_Harrill_HTTr_Viability_PRF_DMEM_6hr: (Pilot) CCTE's 6-hour Cell Viability Assessment for the High-Throughput Transcriptomics (HTTr) Platform, in MCF-7 cells cultured phenol red-free DMEM + 10% charcoal-stripped fetal bovine serum, Harrill Lab (AID 2283976)
# Outline: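 MCF-7 cells in phenol red-free DMEM with 10% charcoal-stripped FBS exposed 6 hours to an eight-point dilution series. Propidium iodide exclusion imaged; curves fitted bidirectionally against DMSO.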
# [11] = CCTE_Harrill_HTTr_Viability_PRF_DMEM_12hr: (Pilot) CCTE's 12-hour Cell Viability Assessment for the High-Throughput Transcriptomics (HTTr) Platform, in MCF-7 cells cultured in phenol red-free DMEM + 10% charcoal-stripped fetal bovine serum, Harrill Lab (AID 2283977)
# Outline: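 MCF-7 cells in phenol red-free DMEM with 10% charcoal-stripped FBS exposed 12 hours to an eight-point dilution series. Viability assessed by high-content imaging of propidium iodide exclusion; bidirectional fit versus DMSO.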
# [12] = CCTE_Harrill_HTTr_Viability_PRF_DMEM_24hr: (Pilot) CCTE's 24-hour Cell Viability Assessment for the High-Throughput Transcriptomics (HTTr) Platform, in MCF-7 cells cultured in phenol red-free DMEM + 10% charcoal-stripped fetal bovine serum, Harrill Lab (AID 2283980)
# Outline: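 MCF-7 cells in phenol red-free DMEM with 10% charcoal-stripped FBS, eight-point dilution series, 24 h exposure. Membrane integrity by propidium iodide exclusion with high content imaging; bidirectional fit vs DMSO.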
# [13] = CCTE_Harrill_HTTr_Apoptosis_DMEM_6hr: (Pilot) CCTE's 6-hour Apoptosis Assessment for the High-Throughput Transcriptomics (HTTr) Platform, in MCF-7 cells cultured in DMEM + 10% fetal bovine serum, Harrill Lab (AID 2283981)
# Outline: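 Caspase-3/7 activation read by high content imaging with CellEvent Caspase 3/7 Green in MCF-7 cells (DMEM + 10% FBS), 6 h after dosing; eight-point dilution series. Bidirectional fitting relative to DMSO baseline.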
# [14] = CCTE_Harrill_HTTr_Apoptosis_DMEM_12hr: (Pilot) CCTE's 12-hour Apoptosis Assessment for the High-Throughput Transcriptomics (HTTr) Platform, in MCF-7 cells cultured in DMEM + 10% fetal bovine serum, Harrill Lab (AID 2283982)
# Outline: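 MCF-7 cells in DMEM + 10% FBS, exposed 12 h to an eight-point dilution series; caspase-3/7 activation imaged with CellEvent Green. Bidirectional fit versus DMSO.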
# [15] = CCTE_Harrill_HTTr_Apoptosis_DMEM_24hr: (Pilot) CCTE's 24-hour Apoptosis Assessment for the High-Throughput Transcriptomics (HTTr) Platform, in MCF-7 cells cultured in DMEM + 10% fetal bovine serum, Harrill Lab (AID 2283983)
# Outline: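 MCF-7 cells in DMEM + 10% FBS, eight-point dilution series, 24 h exposure. Caspase-3/7 activation imaged by high-content imaging with CellEvent Caspase 3/7 Green. Bidirectional curve fitting against DMSO baseline.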
# [16] = CCTE_Harrill_HTTr_Apoptosis_PRF_DMEM_6hr: (Pilot) CCTE's 6-hour Apoptosis Assessment for the High-Throughput Transcriptomics (HTTr) Platform, in MCF-7 cells cultured phenol red-free DMEM + 10% charcoal-stripped fetal bovine serum, Harrill Lab (AID 2283984)
# Outline: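 MCF-7 cells in phenol red-free DMEM + 10% charcoal-stripped FBS, eight-point dilution series, 6 h exposure. Caspase-3/7 activation imaged by high-content imaging with CellEvent Caspase 3/7 Green; bidirectional fit versus DMSO baseline.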
# [17] = CCTE_Harrill_HTTr_Apoptosis_PRF_DMEM_24hr: (Pilot) CCTE's 24-hour Apoptosis Assessment for the High-Throughput Transcriptomics (HTTr) Platform, in MCF-7 cells cultured in phenol red-free DMEM + 10% charcoal-stripped fetal bovine serum, Harrill Lab (AID 2283986)
# Outline: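 MCF-7 cells in phenol red-free DMEM with 10% charcoal-stripped FBS, exposed 24 h across an eight-point dilution series. Caspase-3/7 activation imaged with CellEvent Green by high content imaging; bidirectional fitting against DMSO.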
# [18] = biological target: Ratio of Nucleoli Translocation and Cytoplasm, AR (gene 367) (UniProt P10275); experiment: UPITT_HCI_U2OS_AR_TIF2_Nucleoli_Cytoplasm_Ratio_Antagonist: University of Pittsburgh U2OS Androgen Receptor-Transcriptional Intermediary Factor 2 (AR-TIF2) Antagonism High Content Imaging Assay for Ratio of Nucleoli Translocation and Cytoplasm (AID 2283999; active = hit-call score of the fitted dose curve at least 0.9, where 1 is the maximum;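 note: antagonists lower the DHT-driven ratio of nucleolar to cytoplasmic red signal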)
# Outline: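 U2OS cells expressing RFP-tagged human AR and GFP-tagged TIF2; compounds tested at 20 uM final (0.2% DMSO) in primary screen, 0.195–50 uM (0.5% DMSO) for concentration response. Readout: nucleolar-to-cytoplasmic red fluorescence ratio by high-content imaging, fitted relative to DHT.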
smiles,measurement,setting,value
CCCc1ccccc1,outcome,[1],inactive
same,outcome,[2],inactive
CCCCCCOC(=O)CC(CC(=O)OCCCCCC)(OC(=O)CCC)C(=O)OCCCCCC,outcome,[3],inactive
same,outcome,[4],inactive
same,outcome,[5],inactive
CC(C)c1nnc2ccc(-c3ocnc3-c3cc(F)ccc3F)cn12,AC50,[6],25.6 µM (active)
same,AC50,[7],76.2 µM (active)
same,outcome,[8],inactive
COCc1nnc(-c2ccc[n+]([O-])c2)n1-c1c(Cl)c(Cl)cc2[nH]c(=O)c(=O)[nH]c12,outcome,[5],inactive
same,outcome,[1],inactive
same,outcome,[2],inactive
OCCOCCOCCO,outcome,[3],inactive
same,outcome,[4],inactive
same,outcome,[5],inactive
CC(C)C(=O)Nc1ccc([N+](=O)[O-])c(C(F)(F)F)c1,outcome,[9],inactive
same,outcome,[10],inactive
same,outcome,[11],inactive
same,outcome,[12],inactive
same,outcome,[13],inactive
same,outcome,[14],inactive
same,outcome,[15],inactive
same,outcome,[16],inactive
same,outcome,[17],inactive
same,AC50,[1],5.06 µM (active)
same,AC50,[2],5.21 µM (active)
C=CCc1cc(S(=O)(=O)c2ccc(O)c(CC=C)c2)ccc1O,AC50,[4],84 µM (active)
same,outcome,[18],inactive
same,outcome,[5],inactive
same,AC50,[6],12.3 µM (active)
same,AC50,[7],8.67 µM (active)
same,outcome,[8],inactive
same,outcome,[1],inactive
same,outcome,[2],inactive
COc1cc2c(c(OC)c1OC)-c1ccc(OC)c(=O)cc1[C@@H](NC(C)=O)CC2,outcome,[3],inactive
same,outcome,[4],inactive
same,outcome,[18],inactive
same,outcome,[5],inactive
same,outcome,[1],inactive
same,outcome,[2],inactive
CCc1cccc(CC)c1N,outcome,[3],inactive
same,outcome,[4],inactive
same,outcome,[18],inactive
same,outcome,[5],inactive
Cn1c(=O)c2[nH]cnc2n(C)c1=O,outcome,[1],inactive
same,outcome,[2],inactive
c1ccc(C(O[C@@H]2CCCN(CCc3ccc4c(c3)OCO4)C2)c2ccccc2)cc1,outcome,[1],inactive
same,outcome,[2],inactive
CCCCCCCC/C=C\CCCCCCCC(=O)OC[C@@H](O)[C@H]1OC[C@H](O)[C@H]1O,outcome,[1],inactive
same,outcome,[2],inactive
